The values that follow come from PubChem BioAssay (NCATS).

Assay [1] in a line: qHTS drug screen for cell cycle checkpoint inhibitors in PARPi-resistant BRCA-mutant ovarian cancer cell lines. (AID 1963452; calls by dose curve). The conditions noted are these: PEO1/OlaR viability, CellTiter-Glo luminescence, 96 h, stronger effect = lower value. The gist of the method: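 PEO1, PEO4 and PEO1/OlaR ovarian cancer cells, 600 per well, exposed 96 h at 37C to a dilution series. Viability read by CellTiter-Glo luminescence, normalized to DMSO and empty wells; activity summarized as Z-AUC.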

Assay [2] can be described thus: qHTS for identification of novel therapeutic agents for treatment of microphthalmiaassociated transcription factor (MiT) renal cell carcinoma (RCC) (AID 1963991; calls by dose curve; also: potency is read from the fitted curve at half-maximal effect). The conditions noted are these: CellTiter-Glo, 48 h; for z-score: stronger effect = lower value. The gist of the method:
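Three TFE3-fusion RCC cell lines (UOK109, UOK124, UOK145), 500 cells/well, were exposed to the 1912-compound MIPE 4.0 library for 48 hours at 37 C. Viability was read by CellTiter-Glo luminescence, normalised to DMSO (100%) and empty wells (0%), with 11-concentration curve fits.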

Assay [3] deals with 3D7. The assay is described as follows: qHTS profiling for inhibitors of Plasmodium falciparum proliferation (AID 504749). Also: nearly all actives have a fitted effect of over 60% in size. Also: potency is read from the fitted curve at half-maximal effect.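 As to activity, negative = inhibition: 0% = DMSO vehicle and full inhibition = artemisinin control.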 Conditions: P. falciparum in erythrocytes, SYBR Green DNA, 72 h; series mostly up to 28.7 µM. The gist of the method:
(§1)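 Infected RBCs, 0.3% parasitemia/2.5% Hct final; cpd 72 h, 37 C, 5% CO2; lysis buffer with saponin/triton/SYBR Green I, o/n RT dark; FI 485/535; norm. to artemisinin (0.29 uM) and DMSO.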

Assay [4] has as its system 7G8. The assay is described as above. The conditions noted are these: P. falciparum in erythrocytes, SYBR Green DNA, 72 h; series mostly up to 28.7 µM. The method, boiled down: as §1
The test system of assay [5] is AA1029. The assay is described as above. Conditions: P. falciparum in erythrocytes, SYBR Green DNA, 72 h; series mostly up to 28.7 µM. The method, boiled down:
as §1

In assay [6] the test system is AS120. The assay is described as above. Conditions: P. falciparum in erythrocytes, SYBR Green DNA, 72 h; series mostly up to 28.7 µM. The method, boiled down:
as §1

Assay [7] deals with ATS95. The assay is described as above. The conditions noted are these: P. falciparum in erythrocytes, SYBR Green DNA, 72 h; series mostly up to 28.7 µM. The method, boiled down:
as §1

Assay [8] relates to C2A. Described as above. Conditions: P. falciparum in erythrocytes, SYBR Green DNA, 72 h; series mostly up to 28.7 µM. The gist of the method: as §1
In assay [9] the test system is CP185. The description is as above. Conditions: P. falciparum in erythrocytes, SYBR Green DNA, 72 h; series mostly up to 28.7 µM. The method, boiled down:
as §1

Assay [10] has as its system CP192. The description is as above. The conditions noted are these: P. falciparum in erythrocytes, SYBR Green DNA, 72 h; series mostly up to 28.7 µM. The gist of the method:
as §1

Assay in assay [11]: as above
The conditions noted are these: P. falciparum in erythrocytes, SYBR Green DNA, 72 h. The method, boiled down: as §1

Assay [12] relates to CP191. Described as above. Conditions: P. falciparum in erythrocytes, SYBR Green DNA, 72 h; series mostly up to 28.7 µM. The gist of the method:
as §1

The subject of assay [13] is ATS189. Described as above. The conditions noted are these: P. falciparum in erythrocytes, SYBR Green DNA, 72 h; series mostly up to 28.7 µM. The method, boiled down: as §1
Setting [14] is: measured here: PEO1 parental Z-AUC.
Where [15] appears, read: TFE3-RCC UOK109 viability, measured here: UOK109 Z-AUC.
[16] abbreviates: TFE3-RCC viability, measured here: UOK124 Z-AUC.
[17] abbreviates: TFE3-RCC viability, measured here: UOK145 Z-AUC.
Where [18] appears, read: at 28.7 µM (top of the series), parasite line A.
Where [19] appears, read: at 28.7 µM (top of the series), parasite line B.

Results filed as inconclusive are left out. The source made the active and inactive calls. Unless noted, calls follow the shape of the dose curve; as a rule, active = well fitted inhibition curve with a large enough effect; inconclusive = small, poorly fitted or top-dose-only effect; inactive = flat fitted curve, though single readings scatter.

On to `CCn1cc(C(=O)O)c(=O)c2cc(F)c(N3CCNC(C)C3)c(F)c21` (centres undefined), for which the Z-AUC in assay [1] was -0.481 (inactive); in assay [1] (setting [14]) it was -0.703; in [1] (measured here: PEO4 Z-AUC), -0.581. In addition, the figures for the z-score in [2] (setting [15]), in assay [2] (setting [16]) and in assay [2] (setting [17]) were 0.479, 0.345 and 0.675, respectively.

On to `Nc1nc2ccc(OC(F)(F)F)cc2s1`, for which the Z-AUC in [1] is -0.346 (inactive); in assay [1] (setting [14]), -0.387; in assay [1] (measured here: PEO4 Z-AUC), 0.245. The Potency result in assay [3], in assay [4], in [5], in [6], in assay [7] and in [8] was “inactive” each time. Moreover, the Potency result in assay [9] and in assay [10] was “inactive” each time.

As for `Cc1ccccc1C(OCCN(C)C)c1ccccc1` (centres undefined), the values for the activity, negative = inhibition in assay [11] (setting [18]) and in assay [11] (setting [19]) were -3.11% (inactive) and 5.42% (inactive), respectively. Moreover, the Potency result in assay [3], in assay [12] and in assay [10] was “inactive” each time. Besides, the Potency in [7] is 8910 nM (active).

Regarding `CCOC(=O)N1CCC(=C2c3ccc(Cl)cc3CCc3cccnc32)CC1`, the activity, negative = inhibition in assay [11] (setting [19]) is -13.3% (inactive). Besides, the results for the Potency in [11] (parasite line A), in assay [4] and in assay [6] were 12600 nM (active), 2240 nM (active) and 1780 nM (active), respectively. In addition, the Potency result in assay [13] and in [8] was “inactive” in each case.

As for `Cc1cn[nH]c1`, the values for the Z-AUC in assay [1], in [1] (setting [14]) and in assay [1] (measured here: PEO4 Z-AUC) were 1.01 (inactive), 0.488 and 0.423, respectively. The activity, negative = inhibition in assay [11] (setting [18]) was 7.67% (inactive); in assay [11] (setting [19]) it was 14.9% (inactive). Moreover, the Potency entry in assay [3], in assay [4], in [5], in assay [6], in assay [13] and in assay [7] was “inactive” in each case. Moreover, the Potency entry in assay [8], in [9], in assay [12] and in [10] was “inactive” in each case.

Turning to `Cc1ccc(N(CC2=NCCN2)c2cccc(O)c2)cc1`, the Z-AUC was 1.67 (inactive) in [1], 1.44 in [1] (setting [14]) and 1.79 in [1] (measured here: PEO4 Z-AUC). Also, the activity, negative = inhibition in assay [11] (setting [18]) was -3.3% (inactive); in assay [11] (setting [19]), -5.03% (inactive). In addition, the Potency result in [3], in [4], in assay [5], in assay [6], in [13] and in assay [7] was “inactive” throughout. Moreover, the Potency result in assay [8], in assay [9], in assay [12] and in assay [10] was “inactive” each time.

On to `Cc1oncc1C(=O)Nc1ccc(C(F)(F)F)cc1`, for which the figures for the Z-AUC in [1], in [1] (setting [14]) and in assay [1] (measured here: PEO4 Z-AUC) were 0.594 (inactive), 0.454 and 0.504, respectively. In addition, the activity, negative = inhibition was -4.31% (inactive) in [11] (at 12.8 µM (top of the series), parasite line A) and 9.52% (inactive) in assay [11] (at 12.8 µM (top of the series), parasite line B). Moreover, the Potency entry in assay [3], in [5], in [6], in [13], in [7] and in assay [8] was “inactive” in each case. The Potency entry in [9] and in [10] was “inactive” throughout. Further, the Potency in [4] is 3550 nM (active).

`Cc1c(CN2CCN(C(=O)C(C)C)CC2)sc2c(N3CCOCC3)nc(-c3cnc(N)nc3)nc12`: the Potency in [2] (TFE3-RCC UOK109 viability, active = Z-AUC below -0.8 in all three lines) is 118 nM (active). Besides, the z-score was -1.83 in assay [2] (setting [15]), -1.54 in assay [2] (setting [16]) and -2.67 in assay [2] (setting [17]).

Regarding `NC(N)=NC(=O)c1nc(Cl)c(N)nc1N`, the Z-AUC is -0.792 (inactive) in [1], -0.971 in assay [1] (setting [14]) and -0.392 in assay [1] (measured here: PEO4 Z-AUC). Moreover, the Potency was 2000 nM (active) in [4] and 8910 nM (active) in assay [12]. Moreover, the Potency entry in [9] and in [10] was “inactive” throughout.

As for `CNC[C@H](O)c1cccc(O)c1`, the Z-AUC in [1] is 0.649 (inactive); in assay [1] (setting [14]), 0.723; in [1] (measured here: PEO4 Z-AUC) it was 0.496. In addition, the values for the activity, negative = inhibition in assay [11] (setting [18]) and in assay [11] (setting [19]) were 6.65% (inactive) and -11% (inactive), respectively. The Potency result in [3], in [4], in assay [5], in [6], in [13] and in assay [7] was “inactive” in each case. Also, the Potency entry in assay [8], in [9], in assay [12] and in assay [10] was “inactive” in each case.
